# Measurements as given in PubChem BioAssay AID504766 (The Scripps Research Institute Molecular Screening Center, 2011).
# The campaign covered roughly 340,000 compounds. About 3,400 (1%) were called active. Shown is part of a subset that was picked to be rich in actives. A number with no mark means an inactive call.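 How the source made its calls: active means inhibition above the mean over all tested compounds plus 3 SD (cut at about 4.2% in these data); inactive means the rest.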
# Target: Nuclear receptor subfamily 0 group B member 1 (Homo sapiens) (UniProt P51843)
# Sequence (P51843 207-470 limits assumed): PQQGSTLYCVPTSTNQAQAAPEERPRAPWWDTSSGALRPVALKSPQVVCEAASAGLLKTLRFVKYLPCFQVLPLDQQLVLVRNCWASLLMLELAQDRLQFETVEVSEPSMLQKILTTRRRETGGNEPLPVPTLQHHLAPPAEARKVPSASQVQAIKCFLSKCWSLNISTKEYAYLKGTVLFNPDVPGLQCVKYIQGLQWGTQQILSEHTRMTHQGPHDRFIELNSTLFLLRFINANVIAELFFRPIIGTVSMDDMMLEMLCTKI
# Experiment: DAX1 (NR0B1) inhibitors, primary screen, cell-based, HEK293, Gal4-DAX1, luciferase luminescence (AID 504766);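 further: 0% = DAX1-transfected cells with DMSO and 100% = empty-vector control cells with DMSO; inhibition shows as a rise in luminescence from relieved DAX1 repression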
# Settings: HEK293 Gal4-DAX1 luciferase reporter, at 6.75 µM, hits give high values
row,Structure (SMILES),inhibition
1,COC(=O)c1c(NC(=O)CN(c2ccc(C)c(C)c2)S(C)(=O)=O)sc2c1CCCC2,0.52%
2,Cc1cccc(C)c1OCC(=O)NC(Cc1c[nH]c2ccccc12)C(=O)O (configuration not stated),0.88%
3,CCOc1ccc2cc(C#N)c(SCC(=O)OC)nc2c1,4.25% (active)
4,COc1ccc(N(C(=O)CNC(=O)c2ccco2)C(C(=O)NCC2CCCO2)c2ccccc2)cc1Cl (configuration not stated),0.19%
5,CCCCCCNC(=O)O[C@H]1CN(C(=O)OC(C)C)N(C(=O)OC(C)C)[C@@H]2CN(S(=O)(=O)c3ccc(C)cc3)C[C@]12O,0.72%
6,COc1cccc(OCC(=O)NNC(=O)c2cnccn2)c1,5.68% (active)
7,Cc1ccc(S(=O)(=O)N2CCN(C(=O)CCC(=O)NC3CCCc4ccccc43)CC2)cc1 (configuration not stated),4.27% (active)
8,COc1ccc(OC)c(C(=O)NC2CCCc3c2cnn3-c2cc(C)cc(C)c2)c1 (configuration not stated),-1.87%
9,C[C@H]1CN([C@@H](C)CO)C(=O)CCCn2cc(nn2)CO[C@@H]1CN(C)S(=O)(=O)c1cccs1,-0.09%
10,CCOC(=O)C1C(c2ccc(OC)c(OC)c2)c2c([nH][nH]c2=O)CC1(C)O (configuration not stated),0.5%
11,C[C@H]1CN([C@@H](C)CO)C(=O)c2cc(-c3cccc(F)c3)cnc2O[C@@H]1CN(C)S(C)(=O)=O,3.06%
12,COc1ccc(-c2nnc(-c3ccc4ccccc4c3)o2)cc1,0.71%
13,O=C(O)c1ccc(S(=O)(=O)N2CCOCC2)o1,6.4% (active)
14,CCn1c(SCC(=O)N2CCCC2=O)nc2ccccc21,1.3%
15,O=C(O)CCn1c(Cc2ccccc2)nc2ccccc21,0.63%
16,CC(=O)OC(C)C[N+](C)(C)C (configuration not stated),1.03%
17,O=C(CSCc1ccccc1)Nc1ccccc1,7.09% (active)
18,Cc1cccc(C(=O)NC2CCN(CC(=O)Nc3cccc(Cl)c3)CC2)c1,0.29%
19,CCOc1ccc(CCNC(=O)COC(=O)c2ccc(C)c(S(=O)(=O)N3CCOCC3)c2)cc1OCC,-0.65%
20,Clc1ccc(-c2cc(COc3ccccc3)no2)cc1Cl,0.18%
21,O=C(CN1C(=O)NC2(CCCC2)C1=O)NCC1CCCO1 (configuration not stated),10.2% (active)

row,Structure (SMILES),inhibition
1,CC(=NNC(N)=O)C1CC2CCC1CC2 (configuration not stated),0.34%
2,CC1(C)COC(c2cccn2Cc2ccccc2Cl)=N1,5.28% (active)
3,COc1ccc(-c2nnc(SC(C)C(=O)NC3CC3)o2)cc1 (configuration not stated),1.85%
4,COc1ccc(-n2nc(C(=O)NCC(=O)N3CCC(C(N)=O)CC3)c3ccccc3c2=O)cc1OC,5.14% (active)
5,O=C(CNC(=O)c1cc(=O)[nH]c2ccccc12)Nc1ccc(F)c(F)c1,7.53% (active)
6,C[C@H]1CN([C@@H](C)CO)C(=O)c2cc(Br)cnc2O[C@H]1CN(C)S(=O)(=O)c1cccs1,0.93%
7,C[C@@H]1CN([C@H](C)CO)C(=O)CCCn2nncc2CO[C@@H]1CN(C)S(=O)(=O)c1cccc(C#N)c1,2.66%
8,O=C(N=C1SC2CS(=O)(=O)CC2N1Cc1ccccc1)c1ccccc1 (configuration not stated),4.11%
9,CCN(CC)C(=O)Oc1ccc(Br)cc1C(=O)Nc1ccc(F)c(Cl)c1,4.68% (active)
10,COc1cc(C(=O)N2CCOC23CCN(Cc2ccccc2)CC3)cc(OC)c1OC,2.69%
11,Cc1noc(C)c1NC(=O)N(C)C[C@@H]1Oc2cc(Br)ccc2S(=O)(=O)N([C@@H](C)CO)C[C@H]1C,0.32%
12,CC1CC(NC(=S)N(C)C)CC(C)(C)C1 (configuration not stated),1.5%
13,N#CCCN1CCN(S(=O)(=O)c2ccc(S(=O)(=O)NC3CC3)cc2)CC1,-1.02%
14,Nc1cccc(-c2cc(-c3ccccc3)nc(-c3cccc(N)c3)n2)c1,-0.66%
15,Cc1cc(C)c(C#N)c(SCc2ccc3c(c2)OCO3)n1,-0.08%
16,COCC(=O)N(C)C[C@H]1Oc2cc(Br)ccc2S(=O)(=O)N([C@H](C)CO)C[C@H]1C,1.77%
17,Cc1ccc(S(=O)(=O)Nc2nc3ccccc3s2)cc1[N+](=O)[O-],5.09% (active)
18,CSc1nnnn1-c1c(C)cc(C)cc1C,5.68% (active)
19,Cc1ccc(C(=O)O/N=C(\N)c2ccccn2)cc1Cl,-3.11%
20,Cc1ccc([C@H]2N[C@]3(CCCN(Cc4ccccc4)C3=O)[C@H]3C(=O)N(Cc4ccccc4)C(=O)[C@@H]23)cc1,0.82%
21,CC1(C)CC(=O)C=C(c2ccc(COC(=O)c3cc(F)cc(F)c3)cc2)C1=O,-0.88%

row,Structure (SMILES),inhibition
1,N#Cc1ccc(OCC(=O)Nc2nc(-c3ccccn3)cs2)cc1,-0.76%
2,COc1ccc(-c2csc(Nc3cccc(C)n3)n2)cc1OC,3.01%
3,O=C(CN1C(=O)NC2(CCCCCC2)C1=O)NCc1ccc(F)cc1,-0.55%
4,COc1cc(-c2nnc(NC(=O)CS(=O)(=O)c3ccc(Cl)cc3)o2)cc(OC)c1OC,0.2%
5,CC(C)NC(=S)NN=C1CCCCCCCCCCC1,-0.27%
6,COc1cccc(/C=C2\SC(=S)N(CCCC(=O)N3CCOCC3)C2=O)c1,-0.53%
7,O=C(Nc1cc(F)ccc1F)c1ccc2c(=O)n3c(nc2c1)CCC3,3.09%
8,CCCCOC(=O)Nc1nnc(CC(=O)NCc2ccccc2)s1,-0.2%
9,COc1ccc2c(CC(=O)OCC(=O)Nc3ccccc3[N+](=O)[O-])coc2c1,0.79%
10,C#CCN(C[C@H]1[C@H](OC(=O)NC2CCCC2)[C@H](OC(=O)NC2CCCC2)C[C@H]2C(=O)N(c3ccccc3)C(=O)[C@@H]12)S(=O)(=O)c1ccc(C)cc1,-0.02%
11,Cc1cc(N=Nc2ccc3ccccc3c2)ccc1O,4.42% (active)
12,O=S(=O)(NC1CCCC1)c1ccc(-n2cnnn2)cc1,0.06%
13,COCOCCn1cc(CN2CCS(=O)(=O)N(Cc3ccc(-c4cccc(N(C)C)c4)cc3)C(CC(C)C)C2=O)nn1 (configuration not stated),2.25%
14,O=C(COC(=O)c1ccc(O)cc1O)c1ccc2c(c1)OCCO2,-0.46%
15,COCC1CCCCN1C(=O)c1cc(COc2ccc(C)c(C)c2)on1 (configuration not stated),2.51%
16,Cc1ccc(S(=O)(=O)N2C[C@]3(O)C[C@@H]4C(=O)N(c5ccccc5)C(=O)[C@@H]4C[C@]3(OC(=O)NC3CC3)C2)cc1,-1.25%
17,CC1(C)CC(=O)C(C2c3ccccc3S(=O)(=O)c3ccccc32)C(=O)C1,5.54% (active)
18,COc1cccc(CSc2nc3nc(C)cc(C)n3n2)c1,1.86%
19,O=C1CC(c2ccccc2)CC(O)=C1C=NCCN1CCOCC1 (configuration not stated),-0.18%
20,C[C@@H]1CN([C@H](C)CO)C(=O)c2cc(Br)cnc2O[C@@H]1CN(C)Cc1cncnc1,0%
